As usually defined, the inhibition is the change of the read-out against control, counted positive when it falls.

The test concerns the target Glucose transporter (Leishmania mexicana) (UniProt O61059). Nature of the test: ST_JUDE_LEISH: Cytotoxicity at 2uM final concentration against transgenic Leishmania Mexicana promastigotes LmGT2 that are glucose transport deficient and complemented with the L. Mexicana glucose transporter 2. Activity is measured by DNA content using SYBR green in vitro. In kind it is functional.
Take `Cc1cccc2nc(-c3cccc(-c4ccc(NC(=O)CC5NC(=O)c6ccccc65)cc4)c3)[nH]c12` (stereo not given): the inhibition is 7.01%. Under `OC1CCCN(Cc2ccc(-c3ccc(-c4nc5ccccc5[nH]4)cc3)cc2)C1` (stereo not given) stands 5.37%; under `CN(CCC(O)c1ccc(Cl)c(Cl)c1)CC1CC1C(=O)c1ccccc1` (stereo not given), 5.49%. The same measure for `CS(=O)(=O)N(c1ccccc1)c1cc(C(=O)N[C@@H](Cc2ccccc2)[C@H](O)CNC2CC2)cc(N2CCCC2=O)c1`: 4.38%. The same measure for `O=C(Nc1cc(F)cc(F)c1)N[C@H]1CCN(CCCCCNC(=O)C2CC2c2ccc(Cl)c(Cl)c2)C1` (stereo not given in full): -1.55%. Take `C=CCOc1ccc(-c2c(C)[nH]c(C)c(Br)c2=O)cc1`: the inhibition is -0.17%. `O=C(NCCNc1ccnc(Nc2ccc(F)cc2)n1)Nc1ccc2c(c1)OCO2`: the inhibition came to 0.6%. The same measure for `COc1ccc(Nc2nc(=Nc3ccccc3)nc(NN=Cc3cc(Cl)ccc3O)[nH]2)cc1`: 1.08%. With `COC(=O)c1cccc(NC(=O)NC2CCN(c3ccnc(Nc4ccc(OC)cc4)n3)C2)c1` (stereo not given), the inhibition was found to be 0.1%. Under `Cc1nn(CC(C)C)c2sc(C(=O)N3CCN(S(=O)(=O)c4ccc(C#N)cc4)CC3)cc12` stands 5.07%. Regarding `O=C(Nc1ccc2c(c1)CCC2)c1cnc(N2CCN(c3ccncc3)CC2)c(Cl)c1`, the inhibition is 37%.

In the case of `COc1ccc(-c2cc(Nc3nc(-c4cccc(Cl)c4)nc4ccccc34)ccn2)cc1`, the inhibition is -0.05%.

Take `COc1ccc2c(NN=Cc3ccc(F)cc3)ccnc2c1`: the inhibition came to 1.85%. The same measure for `O=C(O)CCc1ccc(-c2c[nH]c3ncc(-c4ccc5ncccc5c4)cc23)cc1`: 5.55%; for `CCOc1ccc2c(=NN=Cc3ccc(OC)c(OC)c3)cc(C)[nH]c2c1`: -0.04%.

For `O=C(NCCCNc1nc2ccccc2[nH]1)c1cccc(OC(F)(F)F)c1`, the inhibition was 1.46%.

As for `O=C(Nc1cc(Cl)cc(Cl)c1)Nc1ccnc2ccccc12`, the inhibition was -2.71%.

Consider `CC(C)N1CCC(N(Cc2ccc(-c3ccc(C(F)(F)F)cc3)cc2)C(=O)Cn2c(CCc3cccc(F)c3F)nc(=O)c3cccnc32)CC1`, for which the inhibition came to 0.94%.

Take `COc1ccc(-c2cccc(NC(=O)c3cccc(Cl)c3)c2)cc1CN1CCC(O)CC1`: the inhibition was 5.34%.

For `c1ccc(CN2CCC(NCc3ccccc3-c3ccc(CNCc4ccc5c(c4)OCO5)cc3)CC2)cc1`, the inhibition was 9.54%.

Turning to `COc1ccccc1COc1c(C)nc(N)nc1N`, the inhibition was -1.06%. The same measure for `Cc1nc(NCCc2c[nH]cn2)cc(NCc2ccccc2)n1`: 3.61%; for `CC1(C)C2C=C(CN3CCC(NC(=O)Nc4ccc(Cl)c(Cl)c4)CC3)C1CC2` (stereo not given): 7.92%. Under `Cc1cc2ncn(-c3ccnc(N4CCN(CCCN5CCCC5)CC4)n3)c2cc1C` stands 2.01%; under `COC(=O)c1cccc(CNCc2ccc(-c3ccc(-c4nc5cc(F)ccc5[nH]4)s3)cc2)c1`, 1.42%. With `Cc1cc(NC(=O)NCCN2CCC(NS(=O)(=O)c3ccccc3Cl)C2)c2ccccc2n1` (stereo not given), the inhibition was 8.99%. Under `COC(=O)c1cccc(CNCc2cccc(-c3ccc(-c4nc5ccccc5[nH]4)s3)c2)c1` stands 1.96%. The same measure for `COc1ccc2nccc(N3CCC(CCNCc4cc5c(cn4)OCCO5)CC3)c2n1`: 1.72%. The same measure for `CC(CCc1ccccc1)NCC(O)c1ccc2c3c(cccc13)C(=O)N2C` (stereo not given): -0.76%; for `N=C(N)Nc1nc(-c2ccc(NC(=O)Nc3cccc(-c4csc(NC(=N)N)n4)c3)cc2)cs1`: -0.17%; for `Cc1ccc(C2(C)CN(CCCOc3cccc(-c4ccc(C(=O)NC(C)C)cc4)c3)CCO2)cc1` (stereo not given): 0.85%. On to `O=C(Nc1cccc(OC2CCN(Cc3ccsc3)CC2)c1)c1ccc(C(F)(F)F)cc1`, for which the inhibition was -1.05%.

Regarding `CN1CCC(N(Cc2ccc(-c3cnc(NCc4ccccc4)nc3)cc2)S(=O)(=O)c2ccccc2)CC1`, the inhibition was determined as 3.05%.

Consider `O=C(Nc1cccc(C(F)(F)F)c1)NC1CCN(c2ccnc3ccccc23)C1` (stereo not given), for which the inhibition is 6.33%. Under `O=C(Nc1cccc(-c2cccc(-c3nc4cc(C(F)(F)F)ccc4[nH]3)c2)c1)c1csnn1` stands 9.43%. The same measure for `Oc1ccc(CCNc2nc(NCCCOc3cccc(-c4ccccc4)c3)nc(N3CCNCC3)n2)cc1`: 2.5%; for `Cc1cc(NC(=O)c2cccs2)ccc1OC1CCN(Cc2ccc(F)cc2)CC1`: 5.08%; for `CCN(CC)CCN(Cc1ccc(-c2ccc(C(F)(F)F)cc2)cc1)C(=O)Cn1c(CCc2cccc(F)c2F)nc(=O)c2cc(C)ccc21`: 7.16%. Under `COc1ccc(CNCc2ccccc2)cc1-c1cccc(S(=O)(=O)NCCN2CCCC2)c1` stands -3.15%; under `O=C(Nc1ccc(Cl)c(Cl)c1)Nc1ccc2nccc(N3CCNCC3)c2c1`, 0.13%.
